Marburg entry inh = Marburg virus entry inhibition; Marburg virus pseudotyped entry inhibition, cell reporter; Potency, µM (doses to about 37.8 µM), without a hit: at the top dose activity change, negative = inhibition, usual class: inhibitors; actives 1.8% (n = 300,000); AID 540276; calls by dose curve; tested in HEK293 cells; note: potency is the fitted concentration of half-maximal effect
HCMV inh = human cytomegalovirus inhibition | HFF cells, HCMV-luciferase reporter, 72 h; active compounds read low | activity change, negative = inhibition, % at 57.5 µM | actives 4.5% (n = 410,000); in the data active = activity change below about -60%; inconclusive = no clear call, values can overlap the other calls; inactive = above about -39%
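HFF cells seeded 16 h at 37C, treated with compounds, infected with luciferase-reporter HCMV at MOI 1 PFU/cell; luciferase read at 72 h post infection, normalized to buffer-only and Salinomycin controls.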
FMDV antiviral = foot and mouth disease virus antiviral activity; actives 1.2% (n = 410,000); Potency, µM (doses to about 57.9 µM), without a hit: at the highest dose activity change, negative = inhibition, most hits filed as inhibitors; FMDV antiviral cell-based qHTS; calls by dose curve; tested in HEK293T cells; note: read-out not given here; potency is the fitted concentration of half-maximal effect; nearly all actives have a fitted effect of over 45% in size
LASV entry inh = Lassa virus entry inhibition. Potency, µM (doses to about 37.9 µM), for the others: at the top dose activity change, negative = inhibition, usual class: inhibitors. actives 1.2% (n = 300,000). Lassa virus pseudotype entry inhibition, cell reporter; calls by dose curve; tested in HEK293 cells; note: potency is the fitted concentration of half-maximal effect; nearly all actives have a fitted effect of over 50% in size
HCV inh = blocks hepatitis C virus. Potency, µM (titrated, usually from 41.8 µM), inactives show at the top dose activity change, negative = inhibition, hits mostly inhibitors. AID 651820. Huh7.5.1 HCVcc-Cre infection, luciferase reporter, 44 h. actives 3.4% (n = 340,000); note: potency is the fitted concentration of half-maximal effect
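After 44 h co-culture of compound, cells and HCVcc-Cre (~0.5 moi), substrate is added for 15 min at room temperature and luciferase measured over 15 sec. Cells were seeded at 1,000/well and pre-cultured 4 h.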
Giardia FBPA inh = Giardia lamblia aldolase inhibition; A8B2U2; purified Giardia FBPA; Potency, µM (titrated, usually from 59.6 µM), without a hit: at the top dose activity, negative = inhibition, most hits filed as inhibitors; actives 0.71% (n = 290,000); AID 2451; note: potency is the fitted concentration of half-maximal effect; nearly all actives have a fitted effect of over 55% in size
Target sequence (A8B2U2 whole entry, looked up): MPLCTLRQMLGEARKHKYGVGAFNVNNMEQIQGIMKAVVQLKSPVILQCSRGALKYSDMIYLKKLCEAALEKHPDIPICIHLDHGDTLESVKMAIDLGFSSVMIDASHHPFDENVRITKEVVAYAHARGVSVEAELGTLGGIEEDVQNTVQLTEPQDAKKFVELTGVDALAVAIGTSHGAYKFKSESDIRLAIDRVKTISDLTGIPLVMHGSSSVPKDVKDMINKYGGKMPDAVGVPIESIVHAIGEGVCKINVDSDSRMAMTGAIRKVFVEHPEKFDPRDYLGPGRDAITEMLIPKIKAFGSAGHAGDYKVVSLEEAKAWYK
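40 nM FBPA preincubated 10 min at RT with compound (up to 57.5 uM final), then substrate plus GAPDH/TPI/NAD/arsenate coupling and diaphorase/resazurin added. Fluorescence read after 20 min at RT, 525/598 nm.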
* hit, by the source's call; ? = inconclusive; nt = no result shown; ! = repeats disagree; [ ] = dose if it differs, or a comment. Only some compounds are listed: those with a hit (about 8.3% of all), similar ones and a draw of the others. Unless noted, calls come from the whole dose curve; as a rule, active = well fitted curve in the direction sought with a large enough effect; inconclusive = small, poorly fitted or top-dose-only effect, or another doubt; inactive = no such curve, though single readings can be large; an effect the other way counts as inactive or inconclusive. % is set by controls: 0 for no effect and ±100 for the full control effect.

SMILES	Marburg entry inh	HCMV inh	FMDV antiviral	LASV entry inh	HCV inh	Giardia FBPA inh
CC(C)c1c(C(=O)N/N=C/c2ccc3c(c2)OCO3)nnn1-c1nonc1N	nt	?	-3%	nt	-9%	-3%
CCCn1c2c(c(O)c(C(=O)NCCCN(CC)CC)c1=O)CCCC2	10µM*	-13	-28%	-17%	?	1%
CCCCN1C=CC(=C2C(=O)c3ccccc3C2=O)C=C1	?	-88*	10µM*	?	-10%	-17%
COc1cc(=O)n2c(c1C(=O)N1CCc3ccccc3C1)CCN(Cc1ccc(CO)o1)CC2	nt	nt	3%	nt	nt	nt
CCOC(=O)c1c(C)[nH]c(C(=O)OCC(=O)NCc2ccc(OC)c(OC)c2)c1C	-37%	-17	?	-26%	10µM*	nt
COc1cc2ncnc(NCc3ccc(F)cc3)c2cc1OC	?	-6	-1%	?	?	8%
CCCCN(CC)Cc1ccc(CNC(=O)Nc2ccc(Cl)cc2)o1	?	-17	0%	?	?	6%
Cc1cc2c(NC(=O)Nc3ccccc3)cccc2nn1	2%[46.1 µM]	44	0%	-1%[46.1 µM]	?	5µM*
Cc1cc(C(=O)CSc2nc3ccccc3[nH]2)c(C)n1C	?	-10	-15%	?	-23%	?
COC(=O)Cn1cc(/C=C/c2cc[n+](C)cc2)c2ccccc21	nt	20	-10%	nt	-6%	?
COC(=O)[C@]1(C#N)CC(=O)N([C@H](C)[C@@H](O)c2ccccc2)[C@@H]1c1ccccc1	nt	0	nt	nt	nt	nt
COc1ccc(Nc2nc(N)c([N+](=O)[O-])c(N3CCCC3)n2)cc1	nt	-15	0%	nt	?	-2%
COc1ccc(-c2csc(Nc3ccccc3)n2)cc1	?	-9	-19%	?	14µM*	-12%
COC(=O)c1ccc(C(NC(=O)OCc2ccccc2)/C(F)=C/[C@@H](C)C(=O)NCc2ccc(OC)c(OC)c2)cc1 (stereo partly specified)	?	-11	?	15µM*	2%	-6%
CCOc1ccccc1NC(=O)C(Sc1ccccc1)c1ccccc1 (stereo unspecified)	?	-33	-28%	13µM*	-16%	-1%
Cc1ccc(S(=O)(=O)CCC(=O)Nc2ccc(Br)cc2)cc1	5%[46.1 µM]	-25	-13%	-9%[46.1 µM]	-17%	-8%
COc1ccc(NC(=O)CSc2nc(-c3ccc(OC)cc3)[nH]c2-c2ccc(OC)cc2)cc1	?	-15	12%	11%[46.1 µM]	nt	nt
CCCC(=O)Nc1nn(C)c2nc3c(C)cccc3cc12	-4%	33	7%	5%	6%	-4%
N#Cc1ccc(C(=O)Nc2ccc3c(c2)N(C2CCCC2)C(=O)c2ccccc2S3)cc1	nt	-32	0%	?	nt	nt
COCCNC(=O)COc1ccc(OCCNC[C@H](O)COc2ccccc2)cc1	nt	nt	-17%	nt	nt	nt
CC(=O)c1cccc(NS(=O)(=O)c2ccc(N/C=C\C(=O)c3ccc(F)cc3)cc2)c1	?	?	?	?	11µM*	nt
CNC(=O)CN(c1ccc(C23CC4CC(CC(C4)C2)C3)cc1)S(C)(=O)=O	?	-60*	-20%	-6%	4%	-1%
CC(C)(C)NC(=O)C(c1ccc(-c2ccccc2)cc1)N(C[C@H]1CC[C@@H]([C@@H]2CC[C@H](CO)O2)O1)C(=O)c1ccc2ccccc2c1 (stereo partly specified)	nt	-100*	0%	nt	?	nt
CCOc1ccccc1OCC(=O)Nc1nnc(COC)s1	-12%	-102*	17%	9%	10%	-1%
CC(=O)N1CCN(c2nc3cc(C)ccc3cc2CN(C(=O)c2cccc3ccccc23)C2CC2)CC1	nt	nt	2%	nt	nt	nt
SMILES	Marburg entry inh	HCMV inh	FMDV antiviral	LASV entry inh	HCV inh	Giardia FBPA inh
c1ccc(-c2nc(-c3ccccn3)no2)cc1	?	-18	13µM*	?	-1%	-2%
COc1cc(N(C)C)ccc1C=c1c2ccccc2n2c1cc(-c1ccccc1)[n+]2C	?	-99*	?	?	10µM*	nt
CCCCC(=O)Nc1nc(-c2ccc(S(=O)(=O)N3CCOCC3)cc2)cs1	-25%	-90*	?	?	?	nt
O=C(CC1N=C2c3ccccc3N=C(SCc3ccc(Cl)cc3)N2C1=O)NCCc1ccccc1 (stereo unspecified)	nt	13	-2%	?	nt	nt
CN(C)CCCNC(=O)[C@@H]1[C@@H](CO)[C@@H]2Cn3c(cccc3=O)[C@H]1N2C(=O)Nc1cc(F)ccc1F	nt	1	nt	nt	nt	nt
COc1ccccc1CNc1cc(-c2ccoc2)ncn1	nt	nt	10%	nt	nt	-14%
O=C(CSc1nc(-c2ccccc2)[nH]c1-c1ccccc1)Nc1ccc2c(c1)OCCO2	?	-28	1%	?	nt	nt
Cc1cc(C(=O)CSc2nc3ccccc3c(=O)n2C)c(C)n1Cc1ccc2c(c1)OCO2	?	-11	?	?	1.6µM*	?
CCOC1=CC(=O)N(CCC(=O)NCc2ccc(C)cc2)C1	nt	2	nt	nt	nt	nt
CC[C@@H](C)[C@H](NS(=O)(=O)c1cccc2ccccc12)C(=O)N[C@H](C=O)Cc1c[nH]c2ccccc12	nt	nt	-16%	nt	nt	nt
O=C(Nc1ccc(Cc2ccncc2)cc1)c1ccc([N+](=O)[O-])o1	?	-101*	10%	?	?	0%
O=c1onc(-c2ccc(Cl)cc2)n1Cc1ccc(F)cc1	-3%	-28	-15%	10%	13%	-2%
Cn1c(=O)c2c(nc(N3CCOCC3)n2Cc2cccc(Br)c2)n(C)c1=O	8%[46.1 µM]	2	?	8%[46.1 µM]	nt	nt
CCOC(=O)C1=C(CSc2nc3ccccc3s2)NC(=O)NC1c1cc(C)ccc1C (stereo unspecified)	?	?	nt	?	?	0%
Cc1ccc(C(=O)Nc2ccc(F)cc2)cc1NC1=NC2CS(=O)(=O)CC2S1 (stereo unspecified)	nt	-101*	-13%	nt	0%	-17%
CN1CCN(C(=O)c2ccc(S(=O)(=O)N(C)c3ccccc3)cc2)CC1	nt	-19	-26%	nt	nt	nt
O=C(CSc1ncc(CO)n1Cc1ccccc1)Nc1ccc(C(F)(F)F)cc1	nt	-33	?	-18%[46.1 µM]	nt	nt
CCOC(=O)C1CCCN(C(=O)c2cc3nc(-c4ccc5c(c4)OCO5)cc(C(F)(F)F)n3n2)C1 (stereo unspecified)	?	-23	35µM*	?	-4%	2%
OC(COCC1COc2ccccc2O1)CN1CCN(c2ccccn2)CC1 (stereo unspecified)	-5%[46.1 µM]	-66*	-5%	-12%[46.1 µM]	?	-10%
CC(=O)Oc1ccc(-c2nc3cc(Cl)ccc3c(=O)o2)cc1	28%[46.1 µM]	-78*	4%	14%[46.1 µM]	16%	10%
Cc1ccn2c(Nc3ccc4c(c3)OCO4)c(-c3ccc(C)o3)nc2c1	?	-8	26%	-16%[46.1 µM]	nt	nt
Cc1c(C(C)C)c(=O)n(-c2ccc(S(=O)(=O)NCc3ccccc3)cc2)n1C	?	-85*	?	2µM*	0.89µM*	7%
O=C(/C=C/c1ccccc1)N[C@H]1CC[C@@]23CCCN2C(=O)CCC[C@H]3[C@H]1Cc1ccccc1	nt	-6	nt	nt	nt	nt

Source: PubChem BioAssay
